Measurements reported in publication PMC4336329 (PLoS ONE, 2015).
In all, about 310,000 compounds went through this assay and about 14,000 (4.5%) showed an effect of 50% or more. The effect is printed as a negative number. Only a selection was taken, and strong results are over-represented in it overall.

The compounds below were run against human ether-à-go-go-related gene (hERG) potassium channel (human, UniProt Q12809) (assay: primary screen, population patch clamp on CHO cells stably expressing hERG; higher = less effect of the substance).
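Further: peak tail current of the secondary pulse compared with the same well before compound.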

human ether-à-go-go-related gene (hERG) potassium channel, sequence (Q12809 whole entry, looked up): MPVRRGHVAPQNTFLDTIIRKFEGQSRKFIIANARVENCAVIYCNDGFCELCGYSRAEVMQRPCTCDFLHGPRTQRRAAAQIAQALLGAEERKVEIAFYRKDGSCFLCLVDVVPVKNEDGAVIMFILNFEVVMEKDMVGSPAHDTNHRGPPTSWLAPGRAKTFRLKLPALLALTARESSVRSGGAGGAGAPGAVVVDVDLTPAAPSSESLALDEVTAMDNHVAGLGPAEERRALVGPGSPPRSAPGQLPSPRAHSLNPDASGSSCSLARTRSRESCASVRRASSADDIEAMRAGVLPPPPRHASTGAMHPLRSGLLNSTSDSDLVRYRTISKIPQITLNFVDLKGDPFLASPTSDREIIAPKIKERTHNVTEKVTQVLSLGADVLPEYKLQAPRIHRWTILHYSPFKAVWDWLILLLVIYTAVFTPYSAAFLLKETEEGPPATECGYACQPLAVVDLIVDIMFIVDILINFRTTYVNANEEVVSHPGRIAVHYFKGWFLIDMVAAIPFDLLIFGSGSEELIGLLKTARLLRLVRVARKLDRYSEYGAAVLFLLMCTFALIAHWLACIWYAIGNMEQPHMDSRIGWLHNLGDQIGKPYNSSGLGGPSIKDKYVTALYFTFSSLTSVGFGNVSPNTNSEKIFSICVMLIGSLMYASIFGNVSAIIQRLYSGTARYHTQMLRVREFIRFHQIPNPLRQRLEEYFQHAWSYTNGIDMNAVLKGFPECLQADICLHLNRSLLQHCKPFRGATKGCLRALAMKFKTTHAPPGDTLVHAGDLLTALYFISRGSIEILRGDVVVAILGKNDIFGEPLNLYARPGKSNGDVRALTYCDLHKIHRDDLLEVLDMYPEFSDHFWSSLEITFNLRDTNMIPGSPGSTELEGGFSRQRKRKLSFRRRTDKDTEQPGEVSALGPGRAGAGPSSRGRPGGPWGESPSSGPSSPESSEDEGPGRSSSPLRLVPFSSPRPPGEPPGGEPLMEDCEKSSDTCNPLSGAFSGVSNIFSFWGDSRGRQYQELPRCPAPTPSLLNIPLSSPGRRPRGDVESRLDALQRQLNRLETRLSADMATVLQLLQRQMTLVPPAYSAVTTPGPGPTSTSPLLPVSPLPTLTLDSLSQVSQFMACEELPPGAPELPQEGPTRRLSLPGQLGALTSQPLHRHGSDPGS

Structure (SMILES) | hERG current change (%, negative = inhibition) at 10uM [%]
c1ccc(CN2CCCC3(CCCN(Cc4nc(CC5CC5)no4)C3)C2)cc1 (centres unmarked) | -52.1
Cc1ccc(-c2c[n+]3c(n2-c2ccccc2)SCC3)cc1.[Br-] | -35.8
COc1cc(OC)c(/C=N/n2c(C3CCCCC3)n[nH]c2=S)c(OC)c1 | 22.6
CCS(=O)(=O)Nc1ccc(-c2cc(-c3ccccc3)c3cc(C)ccc3n2)cc1 | 0.812
COC(=O)CCC(=O)N1CCCC(CNS(=O)(=O)c2ccc(OC)cc2)C1 (centres unmarked) | 39.4
Cc1ccc(S(=O)(=O)CCC(=O)N(Cc2nnc(-c3ccc(Cl)cc3)o2)C2CC2)cc1 | -12.7
Cn1cc(CN2CCCC(C(=O)c3cccs3)C2)c(-c2cccc(Cl)c2)n1 (centres unmarked) | -39.2
N#Cc1cc2sc3nnc(-c4ccncc4)n3c2cc1C#N | -54
COc1ccc(CN2CCC(C(=O)N(C)CCc3ccc(OC)c(OC)c3)CC2)c(OC)c1.O=C(O)C(=O)O | -44.9
Cc1ccc(C)c2sc(NC(=O)c3nc4ccccc4s3)nc12 | 2.76
COc1ccccc1-c1nnc2n1N=C(c1ccc(O)c(O)c1)CS2 | -0.453
Cc1ccc(NC(=O)c2sc3ccccc3c2Cl)nc1 | 8.87
Cc1cccc(-n2c(C)cc(C(=S)N3CCOCC3)c2C)c1C | -7.9
CCOC(=O)c1cnc(SC)nc1Oc1cccc(NS(=O)(=O)c2ccc(F)cc2)c1 | -71.2
CCc1nc(NCCCN2CCOCC2)c2oc3ccccc3c2n1 | -26.6
CC(=O)c1ccccc1NS(=O)(=O)c1cccc2nonc12 | -52.2
O=C(NN1CCOCC1)c1cc(-c2ccccc2)nc2ccccc12 | -8.03
O=C(Cc1ccccc1)Nc1ccccc1N1CCCC1 | 9.76
CCOC(=O)c1ccc(NC(=O)CCc2nc(-c3ccc(Cl)cc3)no2)cc1 | 8.36
Cc1c(C(=O)N2CCN(c3ccccc3)CC2)sc2nc3n(c(=O)c12)CCC3 | 6.84
COc1ccc(-n2nnnc2SCC(=O)Nc2cc(OC)c([N+](=O)[O-])cc2C)cc1 | 42.4
COc1ccc(C(=O)N/C(=C\c2ccc([N+](=O)[O-])cc2)C(=O)NC(CCSC)C(=O)O)cc1 (centres unmarked) | 9.2

Structure (SMILES) | hERG current change (%, negative = inhibition) at 10uM [%]
CCc1ccc2[nH]cc(C(=O)OCCOC)c(=O)c2c1 | 4.42
O=C(NCCSc1ncc(-c2ccc(F)cc2)[nH]1)c1ccco1 | -37.1
CCc1nnc2n1N=C(c1ccc(Cl)cc1)CS2 | 8.48
O=C1NC(=O)[C@]2(Cc3ccccc3N3CCN(c4ccccc4)CC32)C(=O)N1c1ccccc1 (some centres unmarked) | -7.93
O=C(NC1CC1)c1ccc2c(Cl)c3c(nc2c1)CCCC3 | -63.7
COc1ccc(NC(=S)N2CCC(NC(=O)c3ccco3)CC2)cc1 | -6.59
CCOc1ccc(CC(=O)NC2CCN(Cc3ccccc3)CC2)cc1 | -6.23
O=C1C2C3C=CC(C4CC34)C2C(=O)N1/N=C/c1ccc(-c2cccc([N+](=O)[O-])c2)o1 (centres unmarked) | -14.1
O=C(CSc1nnc(C2CC2)n1C1CC1)Nc1cccc(Br)c1 | -75.1
CC1CCN(S(=O)(=O)c2ccc3c(c2)N(CC(=O)NCCCN2C(C)CCCC2C)C(=O)CO3)CC1 (centres unmarked) | 17.3
Cc1ccc(Nc2nnc(SCC(=O)NC3CC3)s2)cc1 | 9.41
CCc1ccc(-c2cn3nc(C)c(C)nc3n2)cc1 | -50.8
Br.CC(=O)c1ccc(N2Cc3ccccc3C3(CCOCC3)C2=N)cc1 | -57.5
Cc1ccc(N2CCN(CCc3ccccc3)CC2)cc1 | -36.2
CC(C)COC(=O)C1C2C=CC3(CN(C4CCCC4)C(=O)C13)O2 (centres unmarked) | -15.4
O=C(CCCn1c(=S)[nH]c2ccccc2c1=O)N1CCCCC1 | -10.4
CN(CC(=O)Nc1ccccc1Cl)C(=O)c1cc(C2CC2)nn1-c1ccccc1 | -18.1
O=C(OCCC1Oc2cccnc2NC1=O)c1ccc(F)cc1 (centres unmarked) | 12.6
CC(C)CCNC(=O)Cn1c(=O)oc2cc(S(=O)(=O)N3CC(C)CC(C)C3)ccc21 (centres unmarked) | 13.3
C/C(=N\OC(=O)c1c(-c2ccccc2Cl)noc1C)c1nccs1 | -2.44
CC(CN1CCCCC1)OC(=O)C(C)(c1ccccc1)c1ccccc1.Cl (centres unmarked) | -52.3
CN1CCN(CCNC(=O)Nc2ccc(Cl)cc2)CC1 | -0.17
